High-throughput results as filed in PubChem BioAssay.
Compounds with a hit are over-represented: about 3.5% of the library has one in this group of screens.
TEAD-YAP block – TEAD-YAP interaction inhibition, primary screen, TEAD-YAP interaction inhibitor project, luminescence, HEK-TIYL cells | TEAD-Gal4/YAP UAS-luciferase luminescence | inhibition, % at 9.12 µM | 640,000 tested, 1.4% active | AID 1259422, 2018; in the data active means inhibition above about 32%
FBW7 activator – FBW7 E3 ligase activators, primary screen, biochemical, AlphaScreen, human | AlphaScreen FBW7–phospho-cyclin E peptide binding, activator screen | normalized activity (activation), % at 26.1 µM | F-box/WD repeat-containing protein 7 (Homo sapiens), Q969H0 | 650,000 tested, 0.13% active; in the data active means normalized activity above about 1.9%;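 further: purified mutant Fbw7 with reduced substrate affinity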
GPR151 activ – activators of human GPR151, primary screen, cell-based, PathHunter beta-arrestin, luminescence; G-protein coupled receptor 151 (Homo sapiens), Q8TDV0; PathHunter beta-arrestin GPR151 cells; activation, % at 11.2 µM; 650,000 tested, 1% active; AID 1508602, 2020; in the data active means activation above about 4.9%
Target sequence (Q8TDV0 whole entry, looked up): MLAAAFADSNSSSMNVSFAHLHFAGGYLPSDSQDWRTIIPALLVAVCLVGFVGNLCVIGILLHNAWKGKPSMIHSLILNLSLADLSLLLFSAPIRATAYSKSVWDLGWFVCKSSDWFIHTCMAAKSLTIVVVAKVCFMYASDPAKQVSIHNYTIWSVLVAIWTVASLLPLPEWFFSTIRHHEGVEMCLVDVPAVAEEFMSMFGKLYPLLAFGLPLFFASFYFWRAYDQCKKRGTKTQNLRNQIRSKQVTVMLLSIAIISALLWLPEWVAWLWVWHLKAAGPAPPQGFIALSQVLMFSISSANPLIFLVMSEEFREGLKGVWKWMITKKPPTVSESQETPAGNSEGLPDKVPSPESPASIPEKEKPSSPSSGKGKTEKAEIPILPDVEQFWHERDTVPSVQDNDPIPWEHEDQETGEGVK
MITF inh – MITF inhibitors, primary screen, biochemical, AlphaScreen, human. Microphthalmia-associated transcription factor (Homo sapiens), O75030. AlphaScreen MITF homodimerization, bead proximity signal. inhibition, % at 2.6 µM. 650,000 tested, 0.91% active; in the data active means inhibition above about 50%
Numbers stand for hits; n = inactive.

SMILES	TEAD-YAP block	FBW7 activator	GPR151 activ	MITF inh
CCOC(=O)c1c(N)sc(C(=O)Nc2ccccc2F)c1C	48.0	n	n	n
CC(C)c1ccccc1OCC(O)CNCc1nc2ccccc2s1 (stereo unspecified)	n	n	n	n
Cc1cnc(Nc2ccncn2)nc1NC1CCN(Cc2ccccc2)CC1	n	n	n	n
COc1ccc(C)cc1NC(=O)c1cnc(N2CCN(c3ncccn3)CC2)c2ccccc12	n	n	n	n
CCCCOc1ccccc1NC(=O)C(F)(OC)C(F)(F)F (stereo unspecified)	36	n	n	n
Cc1nc(/C=C/c2ccc(Cl)cc2)sc1C(=O)O	60	n	n	n
CC1CCN(C(=O)CSc2nnc3cc(-c4ccccc4)nc(N)n23)CC1	n	n	n	n
Cc1cc(Nc2ccc(N3CCOCC3)cc2)nc(Nc2ccc(C(F)(F)F)cc2)n1	n	n	n	n
O=C1OC(c2ccco2)=N/C1=C\c1cccc(Cl)c1Cl	n	n	n	n
COc1cccc(CNC(=O)c2cc3ccc(-c4ccncc4)cc3[nH]2)c1	n	n	n	n
Cc1cc(C)c(C#N)c(SCC(=O)Nc2ccccn2)n1	86	n	n	n
Brc1ccc(-c2nc(-c3ccccn3)no2)cc1	90	n	n	n
Cc1ccc(CNCc2ccc(N3CCOCC3)cc2)cc1	n	n	n	55
CC1(C)N=C(N)N=C(N)N1c1ccc(Oc2ccc(Cl)cc2)c(Cl)c1	36.6	n	n	n
COc1ccc(C(=O)Nn2c(SCC(=O)Nc3ccc(C)c(Cl)c3)nc3ccccc3c2=O)cc1	75	n	n	n
C=C(C)[C@@H]1CC=C(CN2C[C@@H](n3cnnn3)C[C@H]2C(=O)NCCc2ccccc2)CC1	n	n	n	n
C[C@H]1C(=O)N2CCN(Cc3nc(-c4ccc(F)cc4)cs3)C[C@@H]2C(=O)N1C	n	n	n	n
Cc1cccc(NC(=O)COC(=O)c2ccc3[nH]c(=O)c(=O)[nH]c3c2)c1C	n	n	n	n
COc1cccc(C2NC(C(=O)O)Cc3c2[nH]c2ccccc32)c1 (stereo unspecified)	n	n	n	n
COC(=O)Nc1ccc(S(=O)(=O)N2CCCc3ccccc32)cc1	55.7	n	n	n
CCOc1cc(/C=N/n2cnnc2)cc(Br)c1OCc1ccccc1	n	n	n	n
Cc1nc2ccccn2c1C(=O)NCc1ccccc1Oc1ccccc1	n	1.9	n	n
O=C(/C=C/c1ccc(Cl)cc1)NCc1ccccc1	n	n	n	n
CNC(=O)/C(C#N)=C/c1ccc(-c2ccc(Cl)c(Cl)c2)o1	n	1.9	n	n
Cc1cc(C(=O)COC(=O)c2ccccc2[N+](=O)[O-])c(C)n1CC(F)(F)F	95	n	n	n
SMILES	TEAD-YAP block	FBW7 activator	GPR151 activ	MITF inh
COc1ccc2nc(N3CCN(C(=O)C4CCCN4S(C)(=O)=O)CC3)sc2c1 (stereo unspecified)	n	n	n	n
CCC(=O)N1c2ccccc2-c2nnc(SC)nc2OC1c1ccc(C)s1 (stereo unspecified)	n	n	n	n
COc1cccc(N2C(=O)/C(=C/c3ccc([N+](=O)[O-])o3)C(=O)NC2=S)c1	n	n	n	71
O=[N+]([O-])c1cc(CN2CCN(c3ccccc3)CC2)c(O)c2ncccc12	48	n	n	61
Oc1cccc2ccc(/C=C/c3ccc4c(c3)OCCO4)nc12	92.0	n	n	n
O=C(O)C(C(=O)/C=C/c1ccccc1)=C1SCCS1	n	n	n	n
COc1cc(/C=N/N=C2\NC(=O)C(CC(=O)O)S2)ccc1OCC(=O)O (stereo unspecified)	n	n	n	n
CCCCOc1ccccc1N1C(=O)C2=C(SCCS2)C1=O	n	n	n	n
O=C(NCC1CCC2(CCN(Cc3cc4ccccc4s3)CC2)O1)c1cccnc1 (stereo unspecified)	n	n	n	n
C=CCn1c(-c2ccc(Cl)cc2)cnc1SCC(=O)Nc1sccc1C(N)=O	33.6	n	n	n
COc1cc(/C=C2/SC(=S)N(CCC(=O)O)C2=O)ccc1O	32	n	n	n
CCCCN(CC)S(=O)(=O)c1ccc(F)c(C(=O)Nc2cccc(Cl)c2C)c1	n	n	n	n
NC1=NC(=Nc2ccc(N3CCOCC3)cc2)c2ccccc21	48	n	n	n
Cc1ccc(CN(C)CCc2ccccn2)cc1	n	n	n	n
CN1CCN(c2ccc(-c3cccc(C=O)c3)cn2)CC1	n	n	n	n
CCN1C(=O)NC(c2cc(C)ccc2C)C(C(=O)OC)=C1C (stereo unspecified)	n	n	n	n
O=S(=O)(CCOc1ccccc1)N1CCN(c2ccccc2F)CC1	n	n	n	n
COCCCNC(=O)c1cnn(-c2nccc(-c3ccc(OC)c(F)c3)n2)c1C1CC1	48.5	n	n	n
CN(C)CCNC(=O)c1ccc(-c2ccccc2)cc1	35	n	n	n
CCOc1ccccc1Nc1ncnc2c1c(-c1ccccc1)cn2-c1cccc(C(F)(F)F)c1	n	n	n	n
COc1ccc(NC2=CC(=O)CC(c3ccccc3)C2)c(OC)c1 (stereo unspecified)	48.0	n	n	n
CC1CCN(C(=O)Cn2nc3oc4ccccc4n3c2=O)CC1	n	n	n	n
O=C1c2nccnc2C(=O)N1Cc1ccc(Cl)cc1Cl	n	n	n	n
COc1ccc(N2CCN(C(=O)c3n[nH]c(=O)c4ccccc34)CC2)cc1	n	n	n	n
COC(=O)Cc1[nH]nc2c1C1(C(=O)N(Cc3ccccc3)c3ccccc31)C(C#N)=C(N)O2 (stereo unspecified)	n	n	n	n
SMILES	TEAD-YAP block	FBW7 activator	GPR151 activ	MITF inh
Cc1nc2cc(-c3ccc(Cl)cc3)nn2c(C)c1CCC(=O)O	44	n	n	n
COc1ccc(NC(=O)C2CC(=O)NC(=Nc3ccc(C)c(C)c3)S2)cc1 (stereo unspecified)	n	n	n	n
Cc1cc(C(F)(F)F)c(N)c(SCC(=O)Nc2nc3ccccc3s2)n1	65	n	n	n
COc1cc(NC(=O)c2cccc(-n3ncc4cc(Nc5ccccc5F)ccc43)c2)cc(OC)c1OC	33	n	n	n
COc1ccc(/C=C/c2nc3ccccc3[nH]2)cc1	88	n	n	n
CC(=O)c1c(C)[nH]c(C(=O)N2CCN(c3ccccc3F)CC2)c1C	n	n	n	n
O=C(Cn1c2ccccc2c(=O)c2ccccc21)N/N=C/c1ccccc1O	45	n	n	n
COc1ccc(CCN2C(=O)CSC2c2ccc(C(C)C)cc2)cc1OC (stereo unspecified)	40	n	n	n
COC(=O)c1ccc(CN2CCC(c3nc4ccccc4[nH]3)CC2)cc1	n	n	n	n
O=C1c2ccccc2C(=O)N1c1ccc(-c2cc(-c3ccccc3)nc(-c3ccc(N4C(=O)c5ccccc5C4=O)cc3)n2)cc1	n	n	n	n
COc1cc(OC)c(/C=C2/C(=O)Nc3ccccc32)c(OC)c1	53	n	n	n
